Laboratory results from PMC4336329 (PLoS ONE, 2015).
About 2,200 (0.71%) of roughly 310,000 compounds showed an effect of 50% or more. Effects have a minus sign here. The sample as a whole holds a higher share of strong results than the screen did.

target: human ether-à-go-go-related gene (hERG) potassium channel (human, UniProt Q12809); assay: primary screen, population patch clamp on CHO cells stably expressing hERG; higher = less effect of the substance
Sequence (Q12809 whole entry, looked up): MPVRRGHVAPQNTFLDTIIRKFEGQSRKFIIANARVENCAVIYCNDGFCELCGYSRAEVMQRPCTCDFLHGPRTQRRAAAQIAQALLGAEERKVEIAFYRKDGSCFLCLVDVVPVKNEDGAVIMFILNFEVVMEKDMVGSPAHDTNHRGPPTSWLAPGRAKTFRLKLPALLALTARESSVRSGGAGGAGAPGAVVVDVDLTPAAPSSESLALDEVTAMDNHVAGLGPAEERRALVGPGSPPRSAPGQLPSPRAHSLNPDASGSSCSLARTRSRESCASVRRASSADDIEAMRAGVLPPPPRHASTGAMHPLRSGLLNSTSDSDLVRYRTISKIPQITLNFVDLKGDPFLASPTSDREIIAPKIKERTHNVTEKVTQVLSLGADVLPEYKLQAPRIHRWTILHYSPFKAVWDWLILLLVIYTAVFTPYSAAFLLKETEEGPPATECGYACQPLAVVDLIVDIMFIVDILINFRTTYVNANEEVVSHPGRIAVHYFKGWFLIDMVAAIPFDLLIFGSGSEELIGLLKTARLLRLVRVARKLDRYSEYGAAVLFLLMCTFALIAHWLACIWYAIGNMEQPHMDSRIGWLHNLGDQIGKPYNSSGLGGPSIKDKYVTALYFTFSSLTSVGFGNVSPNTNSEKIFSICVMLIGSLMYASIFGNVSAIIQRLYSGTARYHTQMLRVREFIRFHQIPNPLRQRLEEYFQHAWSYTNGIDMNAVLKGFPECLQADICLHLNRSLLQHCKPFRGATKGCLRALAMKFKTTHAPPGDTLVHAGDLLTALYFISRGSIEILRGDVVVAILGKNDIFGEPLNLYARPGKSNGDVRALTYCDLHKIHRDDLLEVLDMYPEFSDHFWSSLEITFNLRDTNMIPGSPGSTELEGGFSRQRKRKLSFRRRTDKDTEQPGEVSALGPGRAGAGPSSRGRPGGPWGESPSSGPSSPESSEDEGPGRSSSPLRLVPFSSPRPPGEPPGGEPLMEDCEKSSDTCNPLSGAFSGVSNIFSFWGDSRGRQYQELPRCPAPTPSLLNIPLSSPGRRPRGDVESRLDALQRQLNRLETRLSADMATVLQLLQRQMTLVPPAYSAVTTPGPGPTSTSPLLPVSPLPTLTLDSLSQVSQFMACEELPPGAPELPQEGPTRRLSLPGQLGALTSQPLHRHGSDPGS

Structure (SMILES)	hERG current change (%, negative = inhibition) at 1uM
COc1ccc(C(CNC(=O)COc2ccc([N+](=O)[O-])cc2)N2CCCCC2)cc1 (stereo not shown)	-52.1%
Cc1ccc(C(=O)Nc2cccc(C(F)(F)F)c2)cc1NC(=O)c1csc(-c2ccncc2)n1	-17.1%
COC(=O)c1ccccc1NC(=O)CN1CCN(C23CC4CC(CC(C4)C2)C3)CC1	-75%
Br.O=C(CN1C2=NCCN2c2ccccc21)c1ccc2c(c1)OCO2	-42.1%
O=[N+]([O-])c1ccc(-n2nncc2-c2ccccc2)cc1	0.0452%
CCOc1ccc(CCNC(=O)c2cc(C)nc3ccccc23)cc1OCC	-10.6%
OCC1(CCOc2ccccc2)CCN(Cc2cn[nH]c2-c2ccc(F)cc2)CC1	-46.3%
O=C(Nc1ccnn1C1CCN(CCCC2CCCC2)CC1)c1ccccc1Cl	-99%
CCOC(=O)N1CCN(CC(=O)Nc2c(C(=O)OC)[nH]c3ccccc23)CC1	7.01%
Cc1ccc(OCCNS(=O)(=O)c2ccc(N3CCCC3=O)cc2)cc1	7.63%
CCOC(=O)N1CCN(C(C)C(=O)c2c[nH]c3ccccc23)CC1 (stereo not shown)	-0.111%
Cc1cc(NS(=O)(=O)c2ccc(NC(=O)COc3ccc(Cl)cc3Cl)cc2)no1	-0.394%
Cc1ccc(S(=O)(=O)N2CCN(c3ccccc3)CC2)cc1C(=O)NC1CCCCC1	10.8%
COC(=O)c1[nH]c2ccc(C)cc2c1NC(=O)CCN1CCN(Cc2ccc3c(c2)OCO3)CC1	-33%
Cc1ccc2nc(N(CCN(C)C)C(=O)C3=COCCO3)sc2c1.Cl	-5.32%
COc1ccc(C(=O)OCc2nnc(-c3ccccc3)o2)cc1S(=O)(=O)N1CCOCC1	4.07%
Cc1nn(C)cc1CN1CCC(CO)(CCOc2ccccc2)CC1	8.14%
O=C(N/C(=C/c1cccnc1)C(=O)N1CCCCCC1)c1ccccc1	6.71%
c1cncc(-c2nc3ccccn3c2Nc2ccc3c(c2)OCCO3)c1	4.02%
COc1ccc(S(=O)(=O)N2N=C(c3ccc(NS(C)(=O)=O)cc3)CC2c2ccco2)cc1 (stereo not shown)	-69.6%

Structure (SMILES)	hERG current change (%, negative = inhibition) at 1uM
O=C(O)C(=O)O.c1ccc(COc2ccc(OCCCCN3CCCCC3)cc2)cc1	-46.8%
CCOC(=O)c1c(NC(=O)Cc2ccccc2)sc2c1CCN(C)C2.Cl	-19.2%
S=C(Nc1ccc(Cl)cc1Cl)N1CCN(c2ccccn2)CC1	12.7%
Cc1cc(C)c2c(CN3CCN(Cc4ccc5c(c4)OCO5)CC3)cc(=O)oc2c1	-50.3%
C[C@@H]1CC[C@@]2(O[C@@H](CCO)C[C@@H](O)[C@@H]2O)O1	20.7%
CC1CN(S(=O)(=O)c2ccc(C(=O)NCCCn3ccnc3)cc2)CC(C)O1 (stereo not shown)	11.7%
Cn1c(Nc2ccccc2)nc2ccccc21	8.25%
CCOC(=O)N1CCc2c(sc(NC(=O)CN3CCOCC3)c2C(=O)Nc2ccccc2)C1	-31.9%
CCN(c1ccccc1)S(=O)(=O)c1ccc2[nH]c(=O)[nH]c2c1	8.82%
OC(COC(c1ccccc1)c1ccccc1)CN1CCc2ccccc2C1 (stereo not shown)	-75.3%
CCN(c1ccc(NC(=O)c2ccc(Cl)nc2)cc1)C(C)C	12.2%
CCN(CC)S(=O)(=O)c1ccc(C)c(NC(=O)CN2CCN(C)CC2)c1.O=C(O)C(=O)O	6%
O=C(NCC(=O)N1CCCCCC1)c1ccc(OC(F)F)cc1	10.4%
COCCNC(=O)C1CC(c2ccccc2C(F)(F)F)=NO1 (stereo not shown)	14.7%
COc1ccc(CCNC(=O)c2cc3c(=O)n4ccccc4nc3n(CCCN3CCOCC3)c2=N)cc1	-88.9%
Cc1ccccc1N1CCN(CC(=O)Nc2ccccc2C(=O)NC2CC2)CC1	-35.4%
Cc1ccc(C(=O)COC(=O)c2ccc3c(c2)C(=O)N(c2cccc4ncccc24)C3=O)cc1C	4.09%
Cc1cc(NC(=O)c2ccc(Cl)cc2)n(-c2ccccc2)n1	13.6%
C#CC(CO)N(CCN(Cc1ccccc1)C(C#C)CO)Cc1ccccc1 (stereo not shown)	9.58%
COc1ccc(N/C(N)=N/c2nc(C)cc(C)n2)c(OC)c1	-2.86%
